Assay results: PubChem BioAssay (EPA / NIEHS)
Records with an inconclusive call do not appear. Calls of active or inactive are those of the source. How the source made its calls, unless noted: active means hit-call score of the fitted dose curve at least 0.9, where 1 is the maximum; inactive means score below 0.9.

Assays:
[1] = biological target: Nucleoli Translocation, AR (gene 367) (UniProt P10275); test: UPITT_HCI_U2OS_AR_TIF2_Nucleoli_Antagonist: University of Pittsburgh U2OS Androgen Receptor-Transcriptional Intermediary Factor 2 (AR-TIF2) Antagonism High Content Imaging Assay for Nucleoli Translocation (AID 2283997; active means hit-call score of the fitted dose curve at least 0.9, where 1 is the maximum)
Sequence of Nucleoli Translocation, AR (gene 367) (P10275 whole entry, looked up): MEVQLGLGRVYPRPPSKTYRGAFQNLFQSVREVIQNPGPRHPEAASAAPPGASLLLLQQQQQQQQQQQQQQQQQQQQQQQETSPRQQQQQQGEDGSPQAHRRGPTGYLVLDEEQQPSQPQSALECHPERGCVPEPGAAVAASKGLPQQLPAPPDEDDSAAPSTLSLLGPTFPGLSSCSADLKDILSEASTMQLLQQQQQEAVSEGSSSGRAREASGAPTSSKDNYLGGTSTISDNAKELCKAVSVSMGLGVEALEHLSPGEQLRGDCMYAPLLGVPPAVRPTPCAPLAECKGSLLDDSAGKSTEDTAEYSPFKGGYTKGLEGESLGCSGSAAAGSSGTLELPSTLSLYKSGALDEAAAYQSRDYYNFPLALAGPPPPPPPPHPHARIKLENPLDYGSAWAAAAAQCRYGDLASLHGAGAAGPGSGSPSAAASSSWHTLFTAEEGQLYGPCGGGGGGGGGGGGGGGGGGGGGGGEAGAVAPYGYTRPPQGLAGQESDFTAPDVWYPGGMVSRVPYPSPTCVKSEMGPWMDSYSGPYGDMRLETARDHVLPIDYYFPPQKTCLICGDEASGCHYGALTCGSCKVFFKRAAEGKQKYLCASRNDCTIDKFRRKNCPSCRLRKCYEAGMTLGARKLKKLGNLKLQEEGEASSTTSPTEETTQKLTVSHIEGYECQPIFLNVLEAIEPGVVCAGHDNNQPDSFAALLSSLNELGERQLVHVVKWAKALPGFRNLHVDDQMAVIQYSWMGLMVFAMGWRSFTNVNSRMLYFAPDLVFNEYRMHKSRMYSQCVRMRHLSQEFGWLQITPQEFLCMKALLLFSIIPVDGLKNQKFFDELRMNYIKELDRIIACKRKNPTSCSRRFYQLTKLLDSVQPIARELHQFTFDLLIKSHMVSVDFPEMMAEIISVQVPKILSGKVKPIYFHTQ
Method in brief: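 U2OS cells co-expressing red-fluorescent-tagged human AR and green-fluorescent-tagged TIF2, imaged by high-content microscopy for nucleolar red fluorescence. Antagonist mode against DHT; primary screen at 20 uM final (0.2% DMSO).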

[2] = biological target: Ratio of Nucleoli Translocation and Cytoplasm, AR (gene 367) (UniProt P10275); test: UPITT_HCI_U2OS_AR_TIF2_Nucleoli_Cytoplasm_Ratio_Antagonist: University of Pittsburgh U2OS Androgen Receptor-Transcriptional Intermediary Factor 2 (AR-TIF2) Antagonism High Content Imaging Assay for Ratio of Nucleoli Translocation and Cytoplasm (AID 2283999; active means hit-call score of the fitted dose curve at least 0.9, where 1 is the maximum;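 further: antagonists lower the DHT-driven ratio of nucleolar to cytoplasmic red signal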)
Sequence of Ratio of Nucleoli Translocation and Cytoplasm, AR (gene 367) (P10275 whole entry, looked up): as above
Method in brief: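 High-content imaging quantifies the red nucleolar:cytoplasmic fluorescence ratio in U2OS cells with AR-RFP and TIF2-GFP. Final concentrations are 20 uM (screen) or 0.195–50 uM (dose response), analysed against DHT as baseline.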

[3] = biological target: Ratio of Nucleoli Translocation and Cytoplasm, AR (gene 367) (UniProt P10275); test: UPITT_HCI_U2OS_AR_TIF2_Nucleoli_Cytoplasm_Ratio_Agonist: University of Pittsburgh U2OS Androgen Receptor-Transcriptional Intermediary Factor 2 (AR-TIF2) Agonism High Content Imaging Assay for Ratio of Nucleoli Translocation and Cytoplasm (AID 2284000; active means hit-call score of the fitted dose curve at least 0.9, where 1 is the maximum;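 further: hits raise the red nucleolar to cytoplasm ratio above vehicle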)
Method in brief: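 U2OS cells expressing RFP-tagged human AR and GFP-tagged TIF2; high-content imaging ratio of nucleolar to cytoplasmic red fluorescence, fitted as gain of signal vs DMSO. Single point at 20 uM final (0.2% DMSO); concentration-response 0.195-50 uM final (0.5% DMSO).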

[4] = CCTE_Harrill_HTTr_Viability_MCF7: CCTE's 6-hour Cell Viability Assessment for the High-Throughput Transcriptomics (HTTr) Platform, in MCF-7 cells cultured in DMEM + 10% fetal bovine serum, Harrill Lab (AID 2284010)
Method in brief: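 Viability measured through PI dye exclusion by high-content imaging at 6 h post-dosing.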

[5] = CCTE_Harrill_HTTr_Apoptosis_MCF7: CCTE's 6-hour Apoptosis Assessment for the High-Throughput Transcriptomics (HTTr) Platform, in MCF-7 cells cultured in DMEM + 10% fetal bovine serum, Harrill Lab (AID 2284011)
Method in brief: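 MCF-7 cells in DMEM + 10% FBS exposed 6 h to chemicals over an eight-point dilution series. Caspase-3/7 activation imaged by high-content CellEvent Green staining; fitted bidirectionally versus DMSO.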

[6] = CCTE_Harrill_HTTr_CellCount_MCF7: CCTE's Cell Proliferation Assessment for the High-Throughput Transcriptomics (HTTr) Platform, Harrill Lab (AID 2284012; active means hit-call score of the fitted dose curve at least 0.9, where 1 is the maximum;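 further: count of Hoechst-stained nuclei per well by high-content imaging in MCF-7 cells; cells exposed to compound for six hours; intended direction is loss of nuclei count meaning fewer cells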)
Method in brief: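 Nuclei counting (Hoechst, high content imaging) in MCF-7 after a 6 h treatment at eight concentrations. Activity fitted bidirectionally, DMSO as negative control.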

[7] = biological target: Nucleoli Translocation, AR (gene 367) (UniProt P10275); test: UPITT_HCI_U2OS_AR_TIF2_Nucleoli_Agonist: University of Pittsburgh U2OS Androgen Receptor-Transcriptional Intermediary Factor 2 (AR-TIF2) Agonism High Content Imaging Assay for Nucleoli Translocation (AID 2283998; active means hit-call score of the fitted dose curve at least 0.9, where 1 is the maximum)
Method in brief: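 U2OS cells expressing RFP-tagged human AR and GFP-tagged TIF2; red fluorescence in nucleoli quantified by high-content imaging. Primary screen at 20 uM final (0.2% DMSO); concentration-response 0.195–50 uM (0.5% DMSO), fitted upward versus DMSO.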

[8] = CCTE_Simmons_MITO_basal_resp_rate: CCTE's HepG2 Seahorse XF Respirometric Screening Assay at Basal Respiratory State, Simmons Lab (AID 2284001); conditions: actives raise or lower the signal
Method in brief: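 HepG2 oxygen consumption on Seahorse XF96 after compound injection, 7 concentrations 125 nM–100 uM final, reads every 6 min over 72 min. Triplicate biological replicates; bidirectional fit vs DMSO; fenpyroximate and 2,4-dinitrophenol controls.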

[9] = CCTE_Simmons_MITO_inhib_resp_rate: CCTE's HepG2 Seahorse XF Respirometric Screening Assay at Inhibited Respiratory State [full ETC block], Simmons Lab (AID 2284006); conditions: actives raise or lower the signal
Method in brief: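 Inhibited respiration was taken as HepG2 oxygen consumption after rotenone/antimycin A, which followed test-compound and FCCP injections. Chemicals were tested at seven final concentrations from 125 nM to 100 uM. Activity was fitted bidirectionally relative to DMSO.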

[10] = CCTE_Simmons_MITO_viability: CellTiter-Glo Viability Assessment for CCTE's HepG2 Seahorse XF Respirometric Screening Assay [post-hoc], Simmons Lab (AID 2284007; active means hit-call score of the fitted dose curve at least 0.9, where 1 is the maximum;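 on AC50: cells exposed to chemical for 90 min before the ATP read; actives lower ATP signal relative to DMSO baseline meaning reduced viability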)
Method in brief: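 HepG2 cells; test chemical 7 conc. (125 nM–100 uM final) × 90 min; then luminescent ATP detection. DMSO vehicle. Positive control dichlone, 8 conc. from 10 nM to 100 uM final. Loss-of-signal endpoint.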

[11] = CCTE_Shafer_MEA_acute_spike_number: CCTE's Neural Acute Assay for Total Number of Spikes, Shafer Lab (AID 2284008);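 on AC50: curve fitted for decrease in spike count so AC50 reflects inhibitors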
Method in brief: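 Rat primary cortical neurons on 48-well MEA plates, DIV 13 or 15, at 37 C. 40 min baseline then 40 min with compound (0.03-40 uM); spikes detected at 8x rms noise, expressed as percent change from baseline.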

[12] = CCTE_Shafer_MEA_acute_firing_rate_mean: CCTE's Neural Acute Assay for Mean Firing Rate, Shafer Lab (AID 2284009);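 further: analyzed for loss of signal so actives lower firing rate relative to DMSO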
Method in brief: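 Rat primary cortical neurons on 48-well MEA plates, dosed at 0.03-40 uM on DIV 13 or 15; 40 min spontaneous activity recorded at 37 C before and after compound. Spike rate per electrode averaged per well, expressed as percent change from baseline.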

[13] = CCTE_Shafer_MEA_acute_burst_number: CCTE's Neural Acute Assay for Single-Electrode Bursts, Shafer Lab (AID 2284013)
Method in brief: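 Primary rat cortical neurons on 16-electrode MEA wells, treated on DIV 13 or 15 with compound at 0.03-40 uM. Single-electrode burst count from 40-min recordings at 37 C before and after exposure; percent change from baseline per well, DMSO negative control.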

[14] = CCTE_Shafer_MEA_acute_burst_duration_mean: CCTE's Neural Acute Assay for Mean Burst Duration, Shafer Lab (AID 2284014);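 further: hits are decreases in mean burst duration relative to DMSO controls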
Method in brief: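 Rat primary cortical neurons on 48-well MEA, treated at DIV 13 or 15 with 0.03-40 uM in at least 3 wells. Value is percent change in mean burst duration, comparing 40 min recordings at 37 C before and during exposure.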

[15] = CCTE_Shafer_MEA_acute_per_burst_spike_number_mean: CCTE's Neural Acute Assay for Average Number of Spikes Per Burst, Shafer Lab (AID 2284015);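 further: hits are decreases in mean spikes per burst versus baseline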
Method in brief: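 Percent change in mean spikes per single-electrode burst is compared between a 40 min baseline and a 40 min recording with compound (0.03-40 uM). Cultures were rat cortical neurons on MEA plates at DIV 13 or 15, recorded at 37 C, with DMSO as the negative control.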

[16] = CCTE_Shafer_MEA_acute_interburst_interval_mean: CCTE's Neural Acute Assay for Mean Interburst Interval, Shafer Lab (AID 2284016);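 further: percent change of mean interburst interval versus each well's own pre-dose baseline; curves fitted for decrease in interburst interval relative to DMSO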
Method in brief: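 Percent change in mean single-electrode interburst interval was calculated per well from 40 min recordings before and after compound (0.03-40 uM). Recordings were made at 37 C on rat cortical cultures at DIV 13 or 15, with spikes detected at 8x rms threshold.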

[17] = CCTE_Shafer_MEA_acute_burst_percentage_mean: CCTE's Neural Acute Assay for Percentage of Spikes in a Burst, Shafer Lab (AID 2284017);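 on AC50: curve fitted for loss of signal so potency reflects decreased burst percentage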
Method in brief: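 Well-level mean burst percentage from a 40-min recording after compound (0.03-40 uM) expressed as percent change from a 40-min baseline at 37C. Cultures: primary rat cortical neurons on MEA, dosed on DIV 13 or 15; fitted downward relative to DMSO.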

[18] = system: DIO1 (gene 1733); test: CCTE_GLTED_hDIO1: CCTE's human Deiodinase 1 (DIO1) Inhibition Assay, Great Lakes Toxicology and Ecology Division (GLTED) Lab (AID 2283987; active means hit-call score of the fitted dose curve at least 0.9, where 1 is the maximum;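 further: isolated human DIO1 enzyme in a cell-free setup rather than cells; enzyme activity read as free iodide liberated from substrate via Sandell-Kolthoff colorimetry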)
Method in brief: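 Cell-free human DIO1 enzyme incubated 3 h with test chemical; iodide freed from substrate then measured by Sandell-Kolthoff absorbance. Run in triplicate; loss of signal relative to DMSO taken as inhibition.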

[19] = CCTE_Harrill_HTTr_Apoptosis_PRF_DMEM_6hr: (Pilot) CCTE's 6-hour Apoptosis Assessment for the High-Throughput Transcriptomics (HTTr) Platform, in MCF-7 cells cultured phenol red-free DMEM + 10% charcoal-stripped fetal bovine serum, Harrill Lab (AID 2283984)
Method in brief: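 MCF-7 cells in phenol red-free DMEM + 10% charcoal-stripped FBS, eight-point dilution series, 6 h exposure. Caspase-3/7 activation imaged by high-content imaging with CellEvent Caspase 3/7 Green; bidirectional fit versus DMSO baseline.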

[20] = CCTE_Harrill_HTTr_Apoptosis_PRF_DMEM_24hr: (Pilot) CCTE's 24-hour Apoptosis Assessment for the High-Throughput Transcriptomics (HTTr) Platform, in MCF-7 cells cultured in phenol red-free DMEM + 10% charcoal-stripped fetal bovine serum, Harrill Lab (AID 2283986)
Method in brief: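 MCF-7 cells in phenol red-free DMEM with 10% charcoal-stripped FBS, exposed 24 h across an eight-point dilution series. Caspase-3/7 activation imaged with CellEvent Green by high content imaging; bidirectional fitting against DMSO.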

Measured: AC50

Cc1cccc([N+](=O)[O-])c1C
inactive: [1] | [2] | [3] | [4] | [5] | [6]

COc1cc(-c2nc(NC(=O)c3cc4cc(C)cc(C)c4n3CC(=O)O)sc2CCC2CCCCC2)c(OC)cc1Cl
active: [1] 11.4 µM
inactive: [7] | [2] | [3] | [4] | [5]

CC(C)(C)c1cc(O)c(C(C)(C)C)cc1O
active: [8] 18.3 µM | [11] 25.9 µM | [12] 25.9 µM | [14] 29.4 µM | [16] 31.4 µM
inactive: [1] | [7] | [3] | [9] | [10] | [4] | [5] | [13] | [15] | [17]

CCCCCC(=O)O
inactive: [7] | [4] | [5]

Cc1ccccc1Cl
inactive: [1] | [7]

CN[C@H]1CC[C@@H](c2ccc(Cl)c(Cl)c2)c2ccc(S(N)(=O)=O)cc21
inactive: [2] | [3] | [9] | [10] | [11] | [12] | [4] | [5] | [6] | [13] | [14] | [16]
active: [1] 50 µM | [7] 12.8 µM | [8] 25.6 µM | [15] 20 µM | [17] 31.6 µM

COc1cc(/C=C/C(=O)CC(=O)/C=C/c2ccc(O)c(OC)c2)ccc1O
active: [2] 5.79 µM
inactive: [7] | [3] | [4] | [5] | [6]

COc1ccc2c(c1)c(CC(=O)O)c(C)n2C(=O)c1ccc(Cl)cc1
active: [8] 13.4 µM
inactive: [7] | [2] | [3] | [9] | [10] | [11] | [12] | [4] | [5] | [6] | [13] | [14] | [15] | [16] | [17]

CCCCC(CC)COC(=O)CC(C(=O)OCC(CC)CCCC)S(=O)(=O)O (stereo not drawn)
active: [18] 96.2 µM | [10] 56.1 µM
inactive: [8] | [9] | [4] | [5] | [6]

CCOC(=O)C(C)(C)Oc1ccc(Cl)cc1
inactive: [19] | [20] | [11] | [12] | [4] | [5] | [13] | [14] | [15] | [16] | [17]

COc1cc(S(=O)(=O)O)c(C)cc1N=Nc1c(O)ccc2cc(S(=O)(=O)O)ccc12
inactive: [4] | [5] | [6]
active: [8] 38.7 µM | [9] 23.8 µM | [10] 50 µM

Nc1ccc2c(c1)C(=O)c1ccccc1C2=O
inactive: [11] | [12] | [4] | [5] | [13] | [14] | [15] | [16] | [17]

NS(=O)(=O)c1cc2c(cc1Cl)NCNS2(=O)=O
inactive: [11] | [12] | [4] | [5] | [6] | [13] | [14] | [15] | [16] | [17]

COCCOC[C@H](CC1(C(=O)NC2CCC(C(=O)O)CC2)CCCC1)C(=O)Oc1ccc2c(c1)CCC2 (stereo partly drawn)
inactive: [4] | [5]

CCCCCCCCCCO
active: [17] 10.3 µM
inactive: [11] | [12] | [4] | [5] | [6] | [13] | [14] | [15] | [16]

O=c1c(O)c(-c2ccc(O)c(O)c2)oc2cc(O)cc(O)c12
inactive: [4] | [5]
